Measured values reported in PubChem BioAssay.
Several values for one entry are separate records, joined by “and”; a condition that tells them apart may be missing. Equal entries are not always repeated. Activity calls are given as the source filed them.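 How the source made its calls, unless noted: active means thallium flux through the channel raised or lowered by more than 3 SD from vehicle-only wells, actives on both sides; inactive means the rest.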

How the values were obtained:
[1] = liver-stage malaria parasite growth inhibition, primary screen, cell-based, HepG2, luciferase luminescence, HepG2 viability (AID 624349; in the data active means parasite load remaining mostly below about 12%, no sharp cut-off; inactive means mostly above about 10%;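 further: 100% = mean of DMSO negative control wells on the same plate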); conditions: P. berghei liver stage in HepG2, luciferase luminescence, concentration not given here; parasite load remaining: stronger effect = lower value; viability: measured here: HepG2 viability without parasites
[2] = Cy5 fluorescence interference with SSB-bound oligo, artefact control for HCV NS3 helicase inhibitor project, biochemical, NIH Clinical Collection, E. coli SSB (AID 743268; call rule not given here)
[3] = test system: Hepatitis C virus NS3 helicase; assay: HCV NS3 helicase inhibitors, primary screen, biochemical, fluorescence polarization, NIH Clinical Collection (AID 743270; call rule not given here); conditions: NS3 helicase binding to Cy5-dT15 DNA, stronger effect = higher value, concentration not given here
[4] = biological target: Single-stranded DNA-binding protein (Escherichia coli (strain K12)) (UniProt P0AGE0); assay: E. coli SSB displacement from DNA, counter-screen for HCV NS3 helicase inhibitor project, biochemical, fluorescence polarization, NIH Clinical Collection (AID 743271; in the data active means inhibition above about 28%); conditions: stronger effect = higher value, concentration not given here
[5] = fluorescence interference in NS3h assay format, artefact control for HCV NS3 helicase inhibitor project, biochemical, NIH Clinical Collection (AID 743272; call rule not given here;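 further: HCV NS3 helicase with a Cy5 labelled single stranded DNA probe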); conditions: fluorescence interference counterscreen, stronger effect = lower value
[6] = modulation of C. elegans fzo-1 (AID 1259413; call rule not given here;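 further: fzo-1 mutant C. elegans worms in liquid wells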); conditions: C. elegans fzo-1 modulator screen, mean read-out; stronger effect = higher value
[7] = sensitizers of A549 cells to miR-34 induction, primary screen, imaging, A549 dox-inducible miR-34, nuclei and caspase counts (AID 1347080;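 active means compounds whose cell count with miR-34 switched on is under 0.7 times the count with it off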); conditions: A549 miR-34 inducible, Hoechst nuclei count, 48 h
[8] = test system: F380Y; assay: modulators of BK channel variants, profiling panel, selectivity assay, cell-based, U2OS BacMam, thallium flux, beta subunits (AID 1259406); conditions: at 30 µM;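 further: initial slope of Thallos dye fluorescence rise after thallium is added; log ratio against the mean of 0.3% DMSO vehicle wells on the same plate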
[9] = test system: F380Y/beta1; assay: as above; conditions: at 30 µM
[10] = test system: F380Y/beta2Delta; assay: as above; conditions: at 30 µM
[11] = test system: F380Y/beta4; assay: as above; conditions: at 30 µM
[12] = biological target: Calcium-activated potassium channel subunit alpha-1 (Homo sapiens) + Leucine-rich repeat-containing protein 26 (Homo sapiens) (UniProt Q12791+Q2I0M4); assay: as above; conditions: F380Y/Slo1WT/gamma1, at 30 µM
[13] = test system: R275C; assay: as above; conditions: at 30 µM
[14] = test system: R275C/beta1; assay: as above; conditions: at 30 µM
[15] = test system: R275C/beta2Delta; assay: as above; conditions: at 30 µM
[16] = test system: R275C/beta4; assay: as above; conditions: at 30 µM
[17] = test system: R275C/Slo1WT/beta2; assay: as above; conditions: at 30 µM
[18] = stronger effect = lower value, cell number ratio, induced over uninduced
[19] = measured here: relative caspase fold change +Dox/-Dox
[20] = measured here: total cells with miR-34 induction, stronger effect = lower value
[21] = measured here: total cells without miR-34 induction

Sequence of Calcium-activated potassium channel subunit alpha-1 (Homo sapiens) + Leucine-rich repeat-containing protein 26 (Homo sapiens) (Q2I0M4 whole entry, looked up, one chain of several): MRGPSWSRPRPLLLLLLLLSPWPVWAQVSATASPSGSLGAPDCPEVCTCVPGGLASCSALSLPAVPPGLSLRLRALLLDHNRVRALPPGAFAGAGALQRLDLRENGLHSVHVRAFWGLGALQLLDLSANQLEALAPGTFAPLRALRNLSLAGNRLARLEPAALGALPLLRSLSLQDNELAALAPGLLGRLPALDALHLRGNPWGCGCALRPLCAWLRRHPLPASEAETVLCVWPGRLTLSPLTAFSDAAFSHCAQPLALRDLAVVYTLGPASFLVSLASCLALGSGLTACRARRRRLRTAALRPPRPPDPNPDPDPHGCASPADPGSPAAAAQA

CC(C)c1ccc2c(c1)c(SC(C)(C)C)c(CC(C)(C)C(=O)O)n2Cc1ccc(Cl)cc1
2340 and 2670 and 5710: cell count [7, 21]
67.1%: viability [1]
inactive: parasite load remaining [1] 36.1% | fluorescence ratio [2] 0.95 | inhibition [3] 7.52% | inhibition [4] 1.44% | fluorescence ratio [5] 0.96 | mean signal [6] 225 | fold change [7, 18] 1.09 and 1 and 0.966 | log fold change Tl+ flux [8] -0.0174 | log fold change Tl+ flux [9] 0.00246 | log fold change Tl+ flux [10] 0.0246 | log fold change Tl+ flux [11] -0.0142 | log fold change Tl+ flux [12] 0.00963 | log fold change Tl+ flux [13] 0.00647 | log fold change Tl+ flux [14] 0.0168 | log fold change Tl+ flux [15] 0.0237 | log fold change Tl+ flux [16] -0.00771 | log fold change Tl+ flux [17] 0.027
0.262 and 1.3 and 1.57: fold change [7, 19]
2540 and 2670 and 5520: cell count [7, 20]

Cc1nnc(SCC2=C(C(=O)O)N3C(=O)C(NC(=O)Cn4cnnn4)C3SC2)s1 (stereo not given)
inactive: parasite load remaining [1] 65.6% | mean signal [6] 235 | fold change [7, 18] 0.923 | log fold change Tl+ flux [8] -0.00444 | log fold change Tl+ flux [9] -0.0723 | log fold change Tl+ flux [10] 0.025 | log fold change Tl+ flux [11] 0.028 | log fold change Tl+ flux [12] 0.00509 | log fold change Tl+ flux [13] 0.00777 | log fold change Tl+ flux [14] 0.00195 | log fold change Tl+ flux [15] 0.0237 | log fold change Tl+ flux [16] -0.0318 | log fold change Tl+ flux [17] 0.0155
1.36: fold change [7, 19]
10000: cell count [7, 20]
110%: viability [1]
10800: cell count [7, 21]

CC1CC2C3CCC4=CC(=O)C=CC4(C)C3(F)C(O)CC2(C)C1(O)C(=O)CO (stereo not given)
active: fluorescence ratio [2] 0.1
inactive: parasite load remaining [1] 69.5% | inhibition [3] -0.45% | inhibition [4] 1.81% | fluorescence ratio [5] 1.04 | mean signal [6] 266 | fold change [7, 18] 0.928 | log fold change Tl+ flux [8] -0.000812 | log fold change Tl+ flux [9] 0.043 | log fold change Tl+ flux [10] 0.0297 | log fold change Tl+ flux [11] -0.00203 | log fold change Tl+ flux [12] 0.021 | log fold change Tl+ flux [13] 0.00154 | log fold change Tl+ flux [14] 0.0289 | log fold change Tl+ flux [15] -0.0295 | log fold change Tl+ flux [16] 0.0089 | log fold change Tl+ flux [17] -0.0137
8000: cell count [7, 20]
8620: cell count [7, 21]
108%: viability [1]
0.945: fold change [7, 19]

CCC(C)(C)N=C(NC#N)Nc1cccnc1
inactive: parasite load remaining [1] 49.6% | fluorescence ratio [2] 0.95 | inhibition [3] -2.84% | inhibition [4] -3.54% | fluorescence ratio [5] 0.92 | mean signal [6] 201 | fold change [7, 18] 0.909 | log fold change Tl+ flux [8] 0.00312 | log fold change Tl+ flux [9] 0.00744 | log fold change Tl+ flux [10] 0.00568 | log fold change Tl+ flux [11] 0.0162 | log fold change Tl+ flux [12] 0.00265 | log fold change Tl+ flux [13] -0.0443 | log fold change Tl+ flux [14] -0.0211 | log fold change Tl+ flux [15] -0.00288 | log fold change Tl+ flux [16] 0.0126 | log fold change Tl+ flux [17] -0.00574
69.3%: viability [1]
1.24: fold change [7, 19]
9920: cell count [7, 20]
10900: cell count [7, 21]
